PubChem BioAssay (NCI)
About 79,000 compounds went through this panel and 15% of them were active in at least one assay; those are over-represented in the sample as a whole. Rule as the data show it: active = growth inhibition above about 70%; inactive = the rest.

Experiments:
[1] = NCI Yeast Anticancer Drug Screen. Data for the rad50 strain (AID 155);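 also: 0% = growth of vehicle-only cultures of the same strain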; conditions: S. cerevisiae rad50 strain growth inhibition; at 50.0 µM; stronger effect = higher value
Outline: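 Genetically altered yeast (DNA repair pathway); compound treatment; growth inhibition vs vehicle ctrl.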

[2] = NCI Yeast Anticancer Drug Screen. Data for the mec2-1 strain (AID 157); conditions: S. cerevisiae mec2-1 strain, at 50.0 µM, stronger effect = higher value
Outline: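 Using mec2-1 yeast: add compound, measure growth, express inhibition versus vehicle-treated cultures.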

[3] = NCI Yeast Anticancer Drug Screen. Data for the sgs1 mgt1 strain (AID 161);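 also: 0% = growth of cultures given vehicle only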; conditions: S. cerevisiae sgs1 mgt1 strain, at 50.0 µM, stronger effect = higher value
Outline: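 This yeast growth screen uses a strain with defined DNA-repair lesions; compound-treated growth is compared with vehicle-treated growth.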

[4] = NCI Yeast Anticancer Drug Screen. Data for the cln2 rad14 strain (AID 165);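 also: 0% = growth equal to vehicle treated cultures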; conditions: S. cerevisiae cln2 rad14 strain, at 50.0 µM, stronger effect = higher value
Outline: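 Yeast strain cln2 rad14, bearing defects in cell cycle control and DNA repair, serves as the test system; values reflect growth inhibition compared with vehicle.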

[5] = NCI Yeast Anticancer Drug Screen. Data for the bub3 strain (AID 167); conditions: S. cerevisiae bub3 mutant strain, at 50.0 µM, stronger effect = higher value
Outline: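 Yeast carrying a defined mutation is treated with each compound, and growth is compared with that of vehicle-exposed cells to give inhibition.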

[6] = NCI Yeast Anticancer Drug Screen. Data for the mlh1 rad18 strain (AID 175); conditions: S. cerevisiae mlh1 rad18 strain growth inhibition; at 50.0 µM; stronger effect = higher value
Outline: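 Steps: expose repair-defective yeast to compound; measure growth; express inhibition against vehicle-treated controls.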

Measured: growth inhibition

CN(C)c1ccc(/C=c2\sc3nc4ccccc4n3c2=O)cc1
inactive: [1] -8.75% | [2] -32.3% | [3] -13.1% | [4] -15.3% | [5] -16.5% | [6] -21.4%

CC(C)C(/C=C/c1ccc(Br)cc1)=N\NC(N)=O
inactive: [1] -14.1% | [2] -29.2% | [3] -40.8% | [4] -13.9% | [5] -18.1% | [6] -18.9%

CC(=O)NC1C(OCC(=O)NCCNc2ccc([N+](=O)[O-])c3[nH]c4ccccc4c(=O)c23)C(O)C(CO)OC1(C)OCc1ccccc1 (stereo not given)
inactive: [1] -3.9% | [2] -39.9% | [3] -25.6% | [4] 8.65% | [5] -18.4% | [6] -3.4%

COc1cc2c(c(C3(O)C(=O)N(C)c4ccccc43)c1OC)OCO2 (stereo not given)
inactive: [1] 1.95% | [2] -12.4% | [3] 12.8% | [4] -53.1% | [5] -52.6% | [6] 4.9%

C1CCC(N=C2N(C3CCCCC3)C(=NC3CCCCC3)N2C2CCCCC2)CC1
inactive: [1] 4.7% | [2] -28.3% | [3] -7.2% | [4] -19.6% | [5] -20.6% | [6] -4.35%

CC(=O)C(c1ccccc1)S(=O)(=O)c1ccc(C)cc1 (stereo not given)
inactive: [1] 13.8% | [2] -18.4% | [3] -11.7% | [4] -42.4% | [5] 24.9% | [6] -1.5%

O=C1C=CC(=O)N1CCCCN1C(=O)C=CC1=O
inactive: [1] 18.8% | [2] 3.75% | [3] -17.9% | [4] -20.1% | [5] -14.4% | [6] -11.9%

CC(C)(C)c1cc(C(=S)N2CCN(C(=S)c3cc(C(C)(C)C)c(O)c(C(C)(C)C)c3)CC2)cc(C(C)(C)C)c1O
inactive: [1] 4.05% | [2] -10.7% | [3] -10.9% | [4] -48.5% | [5] 2.45% | [6] -16.9%

O=C(O)CCNCCO
inactive: [1] -3.5% | [2] 13.4% | [3] 5.1% | [4] -18.6% | [5] 20.1% | [6] 2.45%

C=C1C(=O)OC2CCC(O)C12 (stereo not given)
inactive: [1] 6.95% | [2] 5.15% | [3] 1.2% | [4] -30.6% | [5] -1.2% | [6] 11.7%

CC12O[C@H](c3ccccc3)[C@H](c3ccccc3)N1C(=O)C1(C(=O)OCc3ccccc3)CC12 (stereo not given in full)
inactive: [1] 11.3% | [2] -7.35% | [3] 6.4% | [4] 2.15% | [5] -7.05% | [6] -3.45%

CCNC(=O)N(Cc1ccccc1)Cc1ccccc1
inactive: [1] 7.55% | [2] 8.65% | [3] 6.05% | [4] 13.3% | [5] 23.5% | [6] -20.6%

Fc1ccc(-c2cc(-c3cccs3)cc(-c3ccccc3)n2)cc1
inactive: [1] 8.6% | [2] -9.45% | [3] 21.2% | [4] 8.55% | [5] 20.8% | [6] 11.1%

O=C[C@H](O)CO
inactive: [1] 26.4% | [2] -20.1% | [3] 17.2% | [4] -1.8% | [5] 8.8% | [6] 17.4%

COc1ccc(C(=O)Oc2ccc(C)c(CC(Cl)(Cl)Cl)c2)cc1
inactive: [1] -6.1% | [2] -9.5% | [3] 6.75% | [4] -12.3% | [5] -6.35% | [6] -14.4%

O=C(O)CCCCCCCCC(=O)O
inactive: [1] -7.55% | [2] -39% | [3] 7.9% | [4] -12.6% | [5] -23.8% | [6] -17.6%

CC[O-].CC[O-].O=C1C=C([O-])C(=O)c2ccccc21.O=C1C=C([O-])C(=O)c2ccccc21.[Ti+4]
inactive: [1] 17.3% | [2] 14.3% | [3] 15.4% | [4] 26.2% | [5] 30.4% | [6] 4.9%

CC/C(=N\N=C(/CC)c1ccc[nH]1)c1ccc[nH]1
inactive: [1] 36.8% | [2] -23.8% | [3] 10.2% | [4] 5.9% | [5] 23.3% | [6] 9.25%

CC(=O)[C@H]1CC[C@H]2[C@@H]3CC[C@@H]4CC(=O)CC[C@]4(C)[C@H]3[C@@H]3O[C@@H]3[C@]12C
inactive: [1] -13.2% | [2] 5.4% | [3] -11.1% | [4] -46% | [5] -1.1% | [6] 7.55%

CCc1cc(-c2cc(CC)on2)no1
inactive: [1] -3.3% | [2] -14.9% | [3] -12.4% | [4] -1.15% | [5] -19.2% | [6] 1.4%
